This note sets out measurements from the supplement of paper PMC7156485.

Each structure is given as a SMILES string. ± gives the standard deviation of the averaged measurements.
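Also: TDF denotes transformed human dermal fibroblasts of mesenchymal origin.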

One experiment deals with HCC1569. Description: cell number relative to DMSO (% of DMSO); higher = more cells (less growth inhibition / toxicity). Particulars: concentration: 10 µM; 24 h. The method in brief: (§1)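 In 384-well plates holding 800 HCC1569 or TDF cells per well in RPMI with 10% FBS, compounds were tested at 10 µM for 24 h at 37 °C in triplicate. Fixation used 3.7% formaldehyde. Staining used a rabbit anti-H1.0 antibody with an AlexaFluor 647 secondary, plus DAPI. Each value, H1.0 nuclear intensity or cell number, is a median of replicates shown as percent of the plate control, and HCC1569 values were smoothed for positional effects.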
`C[N+]1(CCCCC[N+]2(C)CCCC2)CCCC1.O=C([O-])C(O)C(O)C(=O)O.O=C([O-])C(O)C(O)C(=O)O` [Pentolinium di[L(+)-tartrate]] came in with a cell number of 103.

For the compound `Cc1cc(C(=O)Nc2cccc(C(=O)Nc3cccc(C(F)(F)F)c3)c2)on1`, the cell number was 100.

Compound `CCCCCCCCCCCCCCC(O)C(O)C(N)CO` (centres undefined) [Phytosphingosine] returned a cell number of 98.8.

In the case of `Cc1cccc(C#Cc2ccccc2)n1.Cl` [6-Methyl-2-(phenylethynyl)pyridine hydrochloride], the cell number was determined as 99.9.

For a further experiment, the system named is TDF. The experiment is described as above. As to conditions: concentration: 10 µM; 24 h. The procedure, abridged: as §1
Take `CCOC(=O)C(C)(C)Oc1ccc(Cl)cc1` [Clofibrate]: the cell number turned out to be 99.8 ± 6.2.

`C=CC(C)(O)CCC1C(=C)CCC2C(C)(C)CCCC12C` (centres undefined) [Manool]: the cell number was found to be 87.8.

Consider `NC(CCC(=O)NC(CSN=O)C(=O)NCC(=O)O)C(=O)O` (centres undefined) [S-Nitrosoglutathione], for which the cell number stood at 102.

For `CS(=O)(=O)c1ccc(-c2cc(Br)sc2-c2ccc(F)cc2)cc1`, the cell number came to 100.

The compound `Br.CN(C)CCCC1(c2ccc(F)cc2)OCc2cc(C#N)ccc21` (centres undefined) [Citalopram hydrobromide] came in with a cell number of 103.

As to `Cn1ccnc1` [1-Methylimidazole], the cell number was 105.

Turning to `CC(C)(C)C(=O)OCOC(=O)[C@@H]1N2C(=O)[C@@H](/N=C/N3CCCCCC3)[C@H]2SC1(C)C`, the cell number was found to be 93.4.

`CCCCCC#CCC#CCC#CCC#CCCCC(=O)O` [5,8,11,14-Eicosatetraynoic acid] came in with a cell number of 86.7.

Take `COC(=O)c1c(C)[nH]c(C)c1C(=O)c1ccccc1Cc1ccccc1`: the cell number amounted to 102.

`CNCCC(Oc1ccccc1OC)c1ccccc1.Cl` (centres undefined) [Nisoxetine.HCl]: the cell number stood at 101.

For the compound `CCC=CCC=CCC=CCC=CCC=CCCCC(=O)O`, the cell number stood at 102.

In the case of `Cc1nc(N)sc1-c1ccnc(Nc2ccc(N3CCOCC3)cc2)n1`, the cell number stood at 42.5.

For `Cn1c(=O)c(-c2c(Cl)cccc2Cl)cc2cnc(Nc3ccc(N4CCOCC4)cc3)nc21`, the cell number turned out to be 21.9.

Compound `Cc1[nH]c2ccccc2c1CC(=O)N[C@@H](Cc1ccccc1)C(=O)N(C)c1ccccc1` showed a cell number of 109.

`CCCC1=C(c2ccc(O)cc2)N(c2ccc(O)cc2)NC1=C1C=CC(=O)C=C1` [1,3,5-tris(4-hydroxyphenyl)-4-propyl-1H-pyrazole] showed a cell number of 107.

In turn, `O=c1c(-c2ccc(O)cc2)coc2cc(OC3OC(CO)C(O)C(O)C3O)cc(O)c12` (centres undefined) [Genistin] returned a cell number of 104.

As for `NC(N)=NC(N)=Nc1ccccc1` [1-Phenylbiguanide], the cell number amounted to 114.

`CC(=O)OCC(CCn1cnc2cnc(N)nc21)COC(C)=O` [Famciclovir] returned a cell number of 97.4.

`N=C(N)c1ccc(OCCCCCOc2ccc(C(=N)N)cc2)cc1.O=S([O-])OCCO.O=S([O-])OCCO` [Pentamidine isethionate] yielded a cell number of 90.6.

In turn, `O=c1cc(-c2ccccc2)oc2cc(O)c(O)cc12` [6,7-Dihydroxyflavone] had a cell number of 96.3.

`O=C(c1ccc(OCCN2CCCCC2)cc1)c1c(-c2ccc(O)cc2)sc2cc(O)ccc12` [Raloxifene] showed a cell number of 105.

`CC(=O)Oc1ccccc1C(=O)Oc1ccc(CO[N+](=O)[O-])cc1` [4-[(nitrooxy)methyl]phenyl 2-(acetyloxy)benzoate] gave a cell number of 66.5.

In the case of `NS(=O)(=O)c1cc2c(cc1Cl)NCNS2(=O)=O` [Hydrochlorothiazide], the cell number was 107.

In turn, `CC1(C)CC=C(c2ccccc2)c2cc(/C=C/c3ccc(C(=O)O)cc3)ccc21` had a cell number of 91.6.

`COc1c(O)cc2oc(-c3ccc(O)cc3)cc(=O)c2c1O` [5,7-dihydroxy-2-(4-hydroxyphenyl)-6-methoxy-4H-chromen-4-one] showed a cell number of 102.

For `CCCCCCCCC=CCCCCCCCC(=O)NCCO` [N-Oleoylethanolamine], the cell number stood at 108.

The compound `CN1CCN(CC(=O)N2c3ccccc3C(=O)Nc3cccnc32)CC1.Cl.Cl` [Pirenzepine.2HCl] yielded a cell number of 106.

For `CCCCC#Cc1nc(N)c2ncn(C3OC(C(=O)NCC)C(O)C3O)c2n1` (centres undefined), the cell number was 99.3.

`NS(=O)(=O)c1cc2c(cc1Cl)NC(C1CC3C=CC1C3)NS2(=O)=O` (centres undefined) [Cyclothiazide]: the cell number worked out at 105.

Turning to `Cl.NC(N)=NC(N)=Nc1cccc(Cl)c1` [1-(m-Chlorophenyl)-biguanide hydrochloride], the cell number stood at 97.2.

`O=C(Nc1cccc(Cl)c1)Nc1ncc(CCNc2ncnc3ccsc23)s1` gave a cell number of 42.9.

As for `Cc1cc(C(C)(C)C)c(O)c(C)c1CC1=NCCN1.Cl` [Oxymetazoline hydrochloride], the cell number stood at 107.

In turn, `N[C@@H](Cc1cc(I)c(Oc2cc(I)c(O)c(I)c2)c(I)c1)C(=O)O` [L-thyroxine] came in with a cell number of 89.5.

`COc1nccc(-c2c(-c3ccc(F)cc3)ncn2C2CCNCC2)n1` returned a cell number of 104.

`COc1ccc(-c2nn3c(-c4ccccn4)nnc3s2)cc1OC` showed a cell number of 103.

Compound `CCOC(=O)c1cnc2c(cnn2CC)c1NN=C(C)C` [Etazolate] gave a cell number of 108.

For the compound `C[N+]1(CCCCC[N+]2(C)CCCC2)CCCC1.O=C([O-])C(O)C(O)C(=O)O.O=C([O-])C(O)C(O)C(=O)O` [Pentolinium di[L(+)-tartrate]], the cell number stood at 110.

Regarding `Cc1cc(C(=O)Nc2cccc(C(=O)Nc3cccc(C(F)(F)F)c3)c2)on1`, the cell number was 104.

`CCCCCCCCCCCCCCC(O)C(O)C(N)CO` (centres undefined) [Phytosphingosine]: the cell number was 75.6.

On to `Cc1cccc(C#Cc2ccccc2)n1.Cl` [6-Methyl-2-(phenylethynyl)pyridine hydrochloride], for which the cell number was found to be 105.
